{"source": "PubChem BioAssay (NCATS)", "note": "“And” between values parts separate entries of the source, which are not always exact repeats. Equal entries are not always repeated. Inconclusive results are not listed. Some structures have more than one record in an assay (separate samples or runs), and their calls can disagree. The source made the active and inactive calls. Unless noted, calls follow the shape of the full dose curve.", "data": [{"tested_on": "not listed separately", "test": "Primary qHTS to identify inhibitors of SARS-CoV-2 cell entry (AID 1645846); also: nearly all actives have a fitted effect of over 45% in size; also: potency is read from the fitted curve at half-maximal effect", "conditions": "SARS-CoV-2 pseudovirus cell entry assay, luminescence; activity change, negative = inhibition: at 57.1 µM (top of the series) unless noted; series mostly up to 57.1 µM", "method_in_brief": "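Luminescence readout (Bright-Glo luciferase) 48 h after pseudoparticle addition. HEK293-ACE2 cells, 1500/well; compound pre-incubation 1 h; Normalized to spike PP and bald PP.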", "values": [{"compound": "COC(=O)c1ccc2c(C(=Nc3ccc(N(C)C(=O)CN4CCN(C)CC4)cc3)c3ccccc3)c(O)[nH]c2c1", "Potency": "17.8 µM (active)", "activity change, negative = inhibition": "-18.4%"}, {"compound": "CN(C)CC/C=C1/c2ccccc2COc2ccc(CC(=O)O)cc21", "Potency": "inactive", "activity change, negative = inhibition": "-14.5%"}, {"compound": "CCC(=O)O[C@@H]1C=C2CCC3C(CCC4(C)C3CC[C@@H]4OC(=O)CC)C2CC1", "note": "(stereo partly drawn)", "activity change, negative = inhibition": "4.26%"}, {"compound": "C[N+](C)(C)CC(=O)O", "activity change, negative = inhibition": "-0.459% and -19.8%"}, {"compound": "N[C@H]1C(O)O[C@H](CO)[C@@H](O)[C@@H]1O", "note": "(stereo partly drawn)", "activity change, negative = inhibition": "-23.2%"}, {"compound": "CC[C@@H](C(N)=O)N1CCCC1=O", "activity change, negative = inhibition": "-1.29%"}, {"compound": "O=C1NS(=O)(=O)c2ccccc21", "activity change, negative = inhibition": "-23.6%"}, {"compound": "COc1ncnc(NS(=O)(=O)c2ccc(N)cc2)c1OC", "Potency": "inactive", "activity change, negative = inhibition": "-2.62%"}, {"compound": "COc1c(Cl)cc2c([nH]c3cnccc32)c1NC(=O)c1cccnc1C", "activity change, negative = inhibition": "-30.2%"}, {"compound": "CC(C[N+](C)(C)C)OC(N)=O", "note": "(stereo not drawn)", "Potency": "inactive", "activity change, negative = inhibition": "-6.96%"}, {"compound": "CN(C)[C@@H]1C(=O)C(C(N)=O)=C(O)[C@@]2(O)C(=O)C3=C(O)c4c(O)cccc4[C@@](C)(O)[C@H]3[C@H](O)[C@@H]12", "Potency": "inactive", "activity change, negative = inhibition": "-8.27%"}, {"compound": "CC(=O)NC(C)c1ccc(Oc2ccc(OC(C)C)cc2)cc1", "note": "(stereo not drawn)", "activity change, negative = inhibition": "-26.1% [at 114 µM]"}, {"compound": "CCOc1cc(C(=O)Nc2ccc(Cl)c(-c3nc4ccccc4[nH]3)c2)cc(OCC)c1OCC", "Potency": "25.1 µM (active)"}, {"compound": "c1ccc(C2(c3ccccc3)CC2C2=NCCN2)cc1", "note": "(stereo not drawn)", "activity change, negative = inhibition": "-20.9%"}, {"compound": "O=C1C(Cl)=C(NCCN2CCOCC2)C(=O)c2ncccc21", "Potency": "11.2 µM (active)"}, {"compound": "CCOC(=O)C(C)Oc1cccc2c(=O)n(CC(=O)Nc3ccc4c(c3)OCCO4)ccc12", "note": "(stereo not drawn)", "activity change, negative = inhibition": "-0.424%"}, {"compound": "CCc1c(C(=O)C(N)=O)c2c(OCC(=O)O)cccc2n1Cc1ccccc1", "activity change, negative = inhibition": "-66.7%"}, {"compound": "NCCCC(N)(C(=O)O)C(F)F", "note": "(stereo not drawn)", "Potency": "inactive"}, {"compound": "COc1ccc(C(=O)c2c(C)n(CCN3CCOCC3)c3cc(I)ccc23)cc1", "activity change, negative = inhibition": "-80.5%"}, {"compound": "N#Cc1ccc(NC(=O)Nc2ccccc2Br)c2n[nH]nc12", "Potency": "inactive"}, {"compound": "c1ccc2[nH]ccc2c1", "Potency": "inactive"}, {"compound": "CC(C)c1onc(-c2c(Cl)cccc2Cl)c1COc1ccc(/C=C/c2cccc(C(=O)O)c2)c(Cl)c1", "Potency": "inactive"}, {"compound": "COc1ccc(-c2c(-c3ccc(O)cc3O)n[nH]c2C)cc1", "activity change, negative = inhibition": "-56.7%"}, {"compound": "CCN(CC)C(=O)c1ccc(C2=CC3(CCNCC3)Oc3cccc(O)c32)cc1", "activity change, negative = inhibition": "-22.9%"}, {"compound": "N#CCNC(=O)c1ccc(-c2ccnc(Nc3ccc(N4CCOCC4)cc3)n2)cc1", "Potency": "10 µM (active)"}, {"compound": "C#CC(C)(CC)OC(=O)c1ccccc1C(=O)O", "note": "(stereo not drawn)", "activity change, negative = inhibition": "3.66%"}, {"compound": "CC(=O)N[C@@H](CCC(N)=O)C(=O)O", "activity change, negative = inhibition": "-25.1%"}, {"compound": "CCCCOCCOc1nc(-c2ccc(C(=O)O)c(F)c2)sc1C", "activity change, negative = inhibition": "-25.8%"}, {"compound": "CCCS(=O)(=O)Nc1ccc(F)c(C(=O)c2c[nH]c3ncc(-c4ccc(Cl)cc4)cc23)c1F", "activity change, negative = inhibition": "-8.78%"}, {"compound": "Cc1cc(Nc2nc(N[C@@H](C)c3ncc(F)cn3)ncc2Cl)n[nH]1", "activity change, negative = inhibition": "-52.3%"}, {"compound": "CC(Cc1ccc(O)cc1)NCC(O)c1cc(O)cc(O)c1", "note": "(stereo not drawn)", "Potency": "inactive"}, {"compound": "O=C(N[C@H]1CN2CCC1CC2)c1ccc(Cl)cc1", "activity change, negative = inhibition": "4.38%"}, {"compound": "Cc1n[nH]c(C)c1Cc1sc2c(c1C(=O)N1C[C@H](O)CO1)c(=O)n(C)c(=O)n2CC(C)C", "activity change, negative = inhibition": "-55.4%"}, {"compound": "O=C(Nc1ccncc1)C(=O)c1cn(Cc2ccc(Cl)cc2)c2ccccc12", "activity change, negative = inhibition": "-75.6%"}, {"compound": "CCCN1CCO[C@@H]2c3cc(O)ccc3OC[C@H]21", "Potency": "inactive"}, {"compound": "CCOP(=O)(OCC)C(C)NC(=O)N(CCCl)N=O", "note": "(stereo not drawn)", "Potency": "inactive", "activity change, negative = inhibition": "-18.4%"}]}, {"tested_on": "not listed separately", "test": "VSVG counterscreen qHTS to identify inhibitors of SARS-CoV-2 cell entry (AID 1645847); also: nearly all actives have a fitted effect of over 65% in size; also: potency is read from the fitted curve at half-maximal effect; as to activity change, negative = inhibition: % is scaled to controls: 0 for no effect and ±100 for the full control effect", "conditions": "VSV-G pseudotyped particle entry, luciferase; series mostly up to 57.2 µM", "method_in_brief": "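HEK293-ACE2 cells (Expi293F stably expressing human ACE2) were pretreated with compound for 1 h at 37 °C, then infected with MLV-based VSV-G pseudotyped particles for 48 h. Luciferase luminescence was normalized to VSV-G PP and bald PP wells.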", "values": [{"compound": "COc1c(Cl)cc2c([nH]c3cnccc32)c1NC(=O)c1cccnc1C", "Potency": "inactive"}, {"compound": "CCc1c(C(=O)C(N)=O)c2c(OCC(=O)O)cccc2n1Cc1ccccc1", "Potency": "inactive"}, {"compound": "COc1ccc(C(=O)c2c(C)n(CCN3CCOCC3)c3cc(I)ccc23)cc1", "Potency": "30.4 µM (active)"}, {"compound": "COc1ccc(-c2c(-c3ccc(O)cc3O)n[nH]c2C)cc1", "Potency": "12.4 µM (active)"}, {"compound": "N#CCNC(=O)c1ccc(-c2ccnc(Nc3ccc(N4CCOCC4)cc3)n2)cc1", "Potency": "6.81 µM (active)"}, {"compound": "CCCCOCCOc1nc(-c2ccc(C(=O)O)c(F)c2)sc1C", "Potency": "inactive"}, {"compound": "CCCS(=O)(=O)Nc1ccc(F)c(C(=O)c2c[nH]c3ncc(-c4ccc(Cl)cc4)cc23)c1F", "Potency": "21.5 µM (active)"}, {"compound": "Cc1cc(Nc2nc(N[C@@H](C)c3ncc(F)cn3)ncc2Cl)n[nH]1", "Potency": "6.81 µM (active)"}, {"compound": "Cc1n[nH]c(C)c1Cc1sc2c(c1C(=O)N1C[C@H](O)CO1)c(=O)n(C)c(=O)n2CC(C)C", "Potency": "1.24 µM (active)"}, {"compound": "O=C(Nc1ccncc1)C(=O)c1cn(Cc2ccc(Cl)cc2)c2ccccc12", "Potency": "0.961 µM (active)"}]}, {"molecular_target": "Papain (Carica papaya) (UniProt P00784)", "sequence (P00784 whole entry, looked up)": "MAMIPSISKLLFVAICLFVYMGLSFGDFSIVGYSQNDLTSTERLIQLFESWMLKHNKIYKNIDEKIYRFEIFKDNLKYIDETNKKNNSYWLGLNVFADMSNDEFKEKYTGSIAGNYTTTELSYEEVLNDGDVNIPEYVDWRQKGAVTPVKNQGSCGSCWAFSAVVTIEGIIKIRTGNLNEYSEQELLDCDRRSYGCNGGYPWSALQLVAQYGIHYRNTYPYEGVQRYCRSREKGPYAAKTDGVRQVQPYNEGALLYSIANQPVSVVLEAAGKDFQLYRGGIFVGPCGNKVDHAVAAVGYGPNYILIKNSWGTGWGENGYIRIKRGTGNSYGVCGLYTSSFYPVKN", "test": "Primary qHTS assay for inhibitors of the protease papain (AID 1645873; active = well fitted inhibition curve with a large enough effect;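 also: papain turnover of Z-FR-AMC read as the AMC fluorescence gain over 10 min; % is scaled to controls: 0 for no effect and ±100 for the full control effect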)", "conditions": "papain Z-FR-AMC cleavage, AMC fluorescence; series mostly up to 49.8 µM", "values": [{"compound": "C[N+](C)(C)CC(=O)O", "Potency": "inactive"}, {"compound": "CC[C@@H](C(N)=O)N1CCCC1=O", "Potency": "inactive"}, {"compound": "c1ccc(C2(c3ccccc3)CC2C2=NCCN2)cc1", "note": "(stereo not drawn)", "Potency": "inactive"}, {"compound": "CC(Cc1ccc(O)cc1)NCC(O)c1cc(O)cc(O)c1", "note": "(stereo not drawn)", "Potency": "inactive"}, {"compound": "O=C(N[C@H]1CN2CCC1CC2)c1ccc(Cl)cc1", "Potency": "inactive"}, {"compound": "CCCN1CCO[C@@H]2c3cc(O)ccc3OC[C@H]21", "Potency": "inactive"}]}]}
